Values joined by “and” are separate entries in the source; they are usually repeats but may differ in a detail not shown here. Equal values may be shown once. About 83,000 compounds went through this panel and 20% of them were active in at least one assay; those are over-represented in the sample as a whole.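 Cell lines were cultured in 96-well plates, exposed to a single compound concentration, and assessed for percent growth 48 hours later.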 Active and inactive are the calls of the source. The calls were made as follows: active = growth percent below 10; inactive = the rest.

This test has as its system HL-60(TB) leukemia. The test can be described thus: NCI-60 one-dose screen, 48 h (100 = growth as untreated, 0 = no growth, -100 = all killed). To be noted: 10 µM unless noted.
In the case of `CO[C@H](C(=O)[C@@H](O)[C@@H](C)O)[C@@H]1Cc2cc3cc(OC4CC(OC5CC(O)C(O)C(C)O5)C(O)C(C)O4)c(C)c(O)c3c(O)c2C(=O)[C@H]1OC1CC(OC2CC(OC3CC(C)(O)C(O)C(C)O3)C(O)C(C)O2)C(O)C(C)O1` (stereo not given in full), the growth is 3.88% (active).

Turning to `COc1cc2c(O)n(CCCn3ccnc3)c3c4cnc5cccc(c(=O)c3c2cc1OC)c54`, the growth is 6.68% (active). For `O=c1c2sc3ncccc3c2nnn1-c1ccccc1`, the growth is 106% (inactive). As for `COc1ccc(/C=C(/C#N)n2nnc3cccc(F)c32)cc1`, the figure is -9.75% (active); as for `CN(O)c1nc(N(C)O)nc(N2CCOCC2)n1`, 21.5% (inactive). In the case of `N#CCCN(NC(=O)OCc1ccccc1)C(=O)OCc1ccccc1`, the growth was 115% (inactive). For `NC(N)=NC1CCCCC1` the value was 94.4% (inactive); for `COc1ccc2nc(-c3ccc(Cl)cc3)cc(-c3nnc(SCC(=O)Nc4ccc(/C(C)=N\O)cc4)o3)c2c1`, 61.9% (inactive). For `NS(=O)(=O)c1ccc(-n2nc(-c3ccc(Br)cc3)ccc2=O)cc1` the value was 88.5% [100 µM] (inactive).

With `N#CC(C#N)=C/C=C/c1cccc([N+](=O)[O-])c1`, the growth is -10.5% (active) and -9.74% (active). For `CCC[C@H](N[C@@H](C)C(=O)N1[C@H](C(=O)O)C[C@@H]2CCCC[C@@H]21)C(=O)OCC` the value was 116% (inactive); for `COc1cc(/C=C/C(=O)c2c(C)n([O-])c3ccccc3[n+]2=O)cc(OC)c1OC`, -10.8% (active); for `Cc1cc(N)c2ccccc2[n+]1CCCCCCCCCC[n+]1c(C)cc(N)c2ccccc21`, -65% (active) and -69.4% (active). For `CC1=CC(=C(c2ccc(N)cc2)c2ccc(N)cc2)C=CC1=N`, the growth was -13.5% (active) and 47.8% (inactive). As for `CN1C(=O)/C(=C/c2ccc(C(=O)Nc3ncc(Cc4ccc(Cl)cc4)s3)cc2)SC1=S`, the figure is 57.6% (inactive); as for `COc1ccc(C(O)c2ccccc2)cc1` (stereo not given), 102% (inactive); as for `CC/C=C\C[C@H](O)C/C=C1/C(=O)C=C[C@@H]1C/C=C\CCCC(=O)N(C)C`, 0.857% (active). As for `COc1ccc(-n2c(C)nc3c(c(C)nn3-c3ccccc3)c2=O)cc1`, the figure is -18.3% (active); as for `O=C1N/C(=N\c2nnc(-c3ccc(O)cc3)s2)S/C1=C\c1ccccc1O`, 104% (inactive); as for `CCCCn1c(=O)[nH]c(N)c(C(c2ccc(Cl)cc2)c2c(N)[nH]c(=O)n(CCCC)c2=O)c1=O`, 13.2% (inactive). As for `O=C(COc1cccc(/C=C2\COc3ccc(Cl)cc3C2=O)c1)c1ccc(Cl)cc1`, the figure is 52.7% (inactive).

`Cc1ccc(NS(=O)(=O)c2ccc(C)cc2)cc1`: the growth was 87.5% (inactive) and 114% (inactive). As for `Nc1nc(SC/C=C/CCl)c2[nH]cnc2n1`, the figure is 97.8% (inactive) and 103% (inactive); as for `Cc1cnc(N)nc1OCCNC(=O)c1cccc(-c2ccc(S(=O)(=O)Nc3ccc4c(c3)N(C(=O)C3CC3)CCC4)cc2)c1`, 43.3% (inactive). As for `CCC(=O)OC1=C(C)SC2=NC(c3ccc(Cl)c(Cl)c3)=CC(c3cc(OC)c(OC)c(OC)c3)N21` (stereo not given), the figure is 97.8% (inactive); as for `CC(CN=Cc1ccccc1O)N=Cc1ccccc1O` (stereo not given), 110% (inactive) and 83% (inactive).

For `O=S(=O)(NCCCNc1cc(-c2cn(-c3ccccc3)nc2-c2cccc(O)c2)ccn1)c1ccc(Cl)cc1`, the growth is 1.22% (active).

`C=C1C(=O)O[C@H]2[C@H]1CC/C(COC(=O)/C=C\C(=O)NCc1ccc(Cn3c(=O)sn(-c4ccc(Cl)cc4)c3=O)cc1)=C\CC[C@@]1(C)O[C@@H]21`: the growth was -52.5% (active). As to `OC(CC(c1ccccc1)c1cccc2ccccc12)(c1ccccc1)c1ccccc1` (stereo not given), the growth was 99.1% (inactive) and 101% (inactive). For `CC1=CSC2=NC(c3ccc(Cl)c(Cl)c3)=CC(c3ccc(Cl)cc3)N12` (stereo not given) the value was 47.7% (inactive); for `COC1=CC(c2ccc[nH]2)=N/C1=C\c1[nH]c(C)c(C(=O)CCCCC(=O)NCc2ccccc2)c1C`, 69% (inactive). For `Cn1cc(-c2nonc2-c2c[nH]c3ccc(Br)cc23)c2cc(Br)ccc21` the value was 54% (inactive).

`C=C1C(=O)O[C@H]2[C@H]1CC/C(COC(=O)CSCCSCC(=O)OC/C1=C/CC[C@@]3(C)O[C@H]3[C@H]3OC(=O)C(=C)[C@@H]3CC1)=C\CC[C@@]1(C)O[C@@H]21`: the growth is -58.8% (active). In the case of `O=C1NC(=O)c2c1c1c3ccccc3ccc1c1[nH]c3ccc(Br)cc3c21`, the growth is 18.7% (inactive). As for `COc1ccc(/C=C/C(=C/c2c(O)[nH]c3cc(Br)ccc23)N=O)cc1`, the figure is 119% (inactive); as for `COc1cc(-c2csc(NC(=O)Nc3cccc(C(F)(F)F)c3)n2)cc(OC)c1OC`, 44.6% (inactive); as for `COc1ccc2nc3cc(Cl)ccc3c(NCCCNC(C)=O)c2c1`, 57.7% (inactive).

For `COc1ccc(NC(=O)c2cccc(-c3cc(=O)c4c(O)c(OC)c(OC)cc4o3)c2)cc1`, the growth was 130% (inactive). For `CCN(CC)CCOc1ccc(-c2c(-c3ccccc3)c(=O)oc3ccccc23)cc1` the value was 107% (inactive); for `COc1ccc(NC(=O)c2cc(OC)c(OC)c(OC)c2)cc1O`, 32.5% (inactive).
